{"source": "PubChem BioAssay (EPA / NIEHS)", "note": "Results filed as inconclusive are left out. The source made the active and inactive calls. Rule for the calls: active = hit-call score of the fitted dose curve at least 0.9, where 1 is the maximum; inconclusive = response in the unintended direction; inactive = score below 0.9.", "data": [{"test": "ATG_M_32_TRANS: Attagene TRANS-FACTORIAL HepG2 Assay for M32 Transcription Factor (Internal Marker) (AID 2282984)", "conditions": "HepG2 Attagene TRANS M32 internal marker reporter", "description": "ATG_TRANS is a cell-based, multiplexed-readout assay that uses HepG2, a human liver cell line, with measurements taken at 24 hours after chemical dosing in a 24-well plate.ATG_M_32_TRANS is one of 30 assay component(s) measured or calculated from the ATG_TRANS assay. It is designed to make measurements of mRNA induction, a form of inducible reporter, as detected with fluorescence intensity signals by Reverse transcription polymerase chain reaction (RT-PCR) and Capillary electrophoresis technology.Data from the assay component ATG_M_32_TRANS was analyzed into 1 assay endpoint. This assay endpoint, ATG_M_32_TRANS, was analyzed in the positive analysis fitting direction relative to DMSO as the negative control and baseline of activity. Using a type of inducible reporter, measures of mRNA for gain-of-signal activity can be used to understand the background control at the transcription factor-level as they relate to the gene . Furthermore, this assay endpoint can be referred to as a secondary readout, because this assay has produced multiple assay endpoints where this one serves a background control function. To generalize the intended target to other relatable targets, this assay endpoint is annotated to the background measurement intended target family, where the subfamily is internal marker.\nHuman liver HepG2 cells are transiently transfected with multiple reporter transcription units (MRTUs) in 6-well plates using FuGene 6 reagent (Roche; 3 ml FuGene/1 mg DNA). The MRTU constructs are regulated by a cis-regulating element (promoter). […] A major difference between the CIS and TRANS system is that in CIS activities of endogenous TFs are measured, whereas the TRANS assay evaluates changes in activities of exogenous, chimeric NR-Gal4 proteins. […] At the end of 24 hour incubation, total RNA was isolated using TriZol reagent (Invitrogen). The isolated RNA is then reverse-transcribed using oligo(dT) primer and Mo-MLV reverse transcriptase (Invitrogen) with DNAse I (Ambion) treatment for 30 min. The one-tenth of the produced cDNA was amplified by PCR using Taq DNA polymerase (Invitrogen) and two reporter sequence-specific primers. The PCR products were fluorescently labeled by primer extension with 6-arboxyfluorescein (6-FAM) 5'-labeled reporter sequence-specific primer (2 min at 95 C, 20 s at 68 C and 10 min at 72 C) and these products were digested with 5U of HpaI (New England Biolabs) for 2h at 37 C. The fragments were purified using Qiaquick PCR columns (Qiagen), analyzed on an ABI 3130xL genetic analyzer (Applied Biosystems) with peak positions identified by using a set of X-rhodamine (ROX)-labeled MapMarker1000 molecular weight standards (BioVentures). The raw capillary electrophoresis data was processed using Attagraph software (Attagene).", "values": [{"smiles": "Nc1ccc(Cl)c(N)c1", "outcome": "inactive"}, {"smiles": "CCCCNS(=O)(=O)c1ccccc1", "outcome": "inactive"}, {"smiles": "OCCCc1ccccc1", "outcome": "inactive"}, {"smiles": "CO[Si](C)(C)OC", "outcome": "inactive"}, {"smiles": "CC1=CCC(C(C)C)C=C1", "note": "(stereo not given)", "outcome": "inactive"}, {"smiles": "COC(C=C(C)CCC=C(C)C)OC", "outcome": "inactive"}, {"smiles": "CCOB(OCC)OCC", "outcome": "inactive"}, {"smiles": "CCC(C)C(=O)OC", "note": "(stereo not given)", "outcome": "inactive"}, {"smiles": "CC(=O)OCC=C(C)C", "outcome": "inactive"}, {"smiles": "CC1=NN(c2ccc(S(=O)(=O)O)cc2)C(=O)C1N=Nc1ccccc1", "note": "(stereo not given)", "outcome": "inactive"}, {"smiles": "CCCCC/C=C\\C/C=C\\CCCCCCCC(=O)O", "outcome": "inactive"}, {"smiles": "Oc1ccccc1Cc1ccccc1O", "outcome": "inactive"}, {"smiles": "O=C(C=Cc1ccccc1)OCCc1ccccc1", "outcome": "inactive"}, {"smiles": "C=CCCCCCCCCC=O", "outcome": "inactive"}, {"smiles": "CCOC(=O)C1=NN(c2ccc(Cl)cc2Cl)C(C)(C(=O)OCC)C1", "note": "(stereo not given)", "outcome": "inactive"}, {"smiles": "O=C(O)CCCC(=O)O", "outcome": "inactive"}, {"smiles": "N#Cc1ccc(C2CCCc3cncn32)cc1", "note": "(stereo not given)", "outcome": "inactive"}, {"smiles": "C=C[Si](OCCOC)(OCCOC)OCCOC", "outcome": "inactive"}, {"smiles": "CC(C)CCOCc1ccccc1", "outcome": "inactive"}, {"smiles": "N#Cc1ccc(C(c2ccc(C#N)cc2)n2cncn2)cc1", "outcome": "inactive"}, {"smiles": "CCCCC1C(=O)N(c2ccccc2)N(c2ccccc2)C1=O", "outcome": "inactive"}, {"smiles": "CC(=O)OC/C=C(/C)CCC=C(C)C", "outcome": "inactive"}, {"smiles": "CC(C)CO", "outcome": "inactive"}, {"smiles": "N#CC1(N)CCCCC1", "outcome": "inactive"}, {"smiles": "CC(C)(O)Cc1ccccc1", "outcome": "inactive"}, {"smiles": "COc1ccc(C(=O)c2ccccc2)c(O)c1", "outcome": "inactive"}, {"smiles": "CC/C=C\\CCOC(=O)c1ccccc1O", "outcome": "inactive"}, {"smiles": "C=C(C)C(=O)OCCCCCCCCCCCC", "outcome": "inactive"}, {"smiles": "CC1=C(O)C(=O)C(C)O1", "note": "(stereo not given)", "outcome": "inactive"}, {"smiles": "CCCC1CCCC(=O)O1", "note": "(stereo not given)", "outcome": "inactive"}, {"smiles": "C=C(C)C1CC=C(C)CC1", "note": "(stereo not given)", "outcome": "inactive"}, {"smiles": "CC(C)CCCCCOC(=O)CS", "outcome": "inactive"}, {"smiles": "CCOc1ccc(NC(N)=O)cc1", "outcome": "inactive"}, {"smiles": "CCCCCCCOC(=O)c1ccc(O)cc1", "outcome": "inactive"}, {"smiles": "CC1=CC(C)C(C=O)CC1", "note": "(stereo not given)", "outcome": "inactive"}, {"smiles": "COC(OC)(C(=O)c1ccccc1)c1ccccc1", "outcome": "inactive"}, {"smiles": "Nc1ccc(C(=O)O)cc1", "outcome": "inactive"}, {"smiles": "CC(C)(C)NC(=O)[C@H]1CC[C@H]2[C@@H]3CC[C@H]4NC(=O)C=C[C@]4(C)[C@H]3CC[C@]12C", "outcome": "inactive"}, {"smiles": "CC(=O)OCCc1ccccc1", "outcome": "inactive"}, {"smiles": "CC1=CCC2CC1C2(C)C", "note": "(stereo not given)", "outcome": "inactive"}]}]}
